These results are taken from PubChem BioAssay (NCATS).

Test [1] is described as follows: Primary qHTS for Huh7 cytotoxicity: counterscreen for inhibitors of MERS-S pseudotyped particle cell entry (AID 1479147). For orientation: qHTS replaces the single test concentration by a dilution series.
Test [2] in a line: Primary qHTS for inhibitors of MERS-S pseudo-typed particle cell entry (AID 1479149). Also: nearly all actives have a fitted effect of over 60% in size. As to activity change, negative = inhibition: % is scaled to controls: 0 for no effect and ±100 for the full control effect.
Test [3] is described as follows: Primary qHTS for Vero E6 cytotoxicity: counterscreen for inhibitors of SARS-S pseudo-typed particle cell entry (AID 1479150).
A short description of test [4]: Cytotoxicity counterscreen for inhibitors of SARS-CoV-2 cell entry (AID 1645845). Also: nearly all actives have a fitted effect of over 50% in size. The procedure, abridged: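 ATP-content luminescence (ATPLite 1step, 15 min RT) read after 48 h compound exposure of Expi293F cells stably expressing human ACE2; normalized to cells-only wells and media-only wells.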
The nature of test [5]: Primary qHTS to identify inhibitors of SARS-CoV-2 cell entry (AID 1645846). Also: nearly all actives have a fitted effect of over 45% in size. The following applies: activity change, negative = inhibition: at 57.1 µM (top of the series) unless noted. The procedure, abridged: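 Using luciferase-reporting pseudoviruses carrying Wuhan-Hu-1 spike, the screen tracks entry into stably ACE2-expressing cells over 48 hr. Activity is expressed relative to spike particles versus particles lacking any fusion protein.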

“And” between values parts separate entries of the source, which are not always exact repeats. Identical values can stand only once. Results filed as inconclusive are left out. The source made the active and inactive calls. Calls follow the shape of the full dose curve.

On to `CC(COc1ccccc1)N(CCCl)Cc1ccccc1` (stereo not given), for which the Potency entry in test [1], in test [2], in test [3] and in test [4] was “inactive” in each case. In addition, the activity change, negative = inhibition in test [5] was -7.59%.

On to `CCN(C)C(=O)Oc1cccc([C@H](C)N(C)C)c1`, for which the Potency result in test [1], in test [2], in test [3], in test [4] and in test [5] was “inactive” throughout.

Regarding `CCOC(=O)[C@H](CCc1ccccc1)N[C@@H](C)C(=O)N1Cc2cc(OC)c(OC)cc2C[C@H]1C(=O)O`, the Potency entry in test [1], in test [2], in test [3] and in test [4] was “inactive” throughout. In addition, the activity change, negative = inhibition in test [5] is -29.2%.

Take `CCOC(=O)[C@H](CCc1ccccc1)N[C@@H](C)C(=O)N1[C@H](C(=O)O)C[C@@H]2CCC[C@@H]21`: the Potency entry in test [1], in test [2], in test [3], in test [4] and in test [5] was “inactive” throughout.

In the case of `CCCCc1nc(Cl)c(CO)n1Cc1ccc(-c2ccccc2-c2nn[nH]n2)cc1`, the Potency entry in test [1], in test [2], in test [3], in test [4] and in test [5] was “inactive” in each case.

For `CC(C)[N+](C)(CCOC(=O)C1c2ccccc2Oc2ccccc21)C(C)C`, the Potency result in test [1], in test [2], in test [3] and in test [4] was “inactive” throughout. The activity change, negative = inhibition in test [5] stood at 2.34%.

With `CCCCC1=NC2(CCCC2)C(=O)N1Cc1ccc(-c2ccccc2-c2nn[nH]n2)cc1`, the Potency result in test [1], in test [2], in test [3], in test [4] and in test [5] was “inactive” in each case.

Take `CN(N=O)C(=O)N[C@@H]1[C@@H](O)[C@H](O)[C@@H](CO)O[C@@H]1O`: the Potency entry in test [1], in test [2], in test [3] and in test [4] was “inactive” each time. The activity change, negative = inhibition in test [5] was -3.87% and -2.3%.

Turning to `CCCN(CCC)CCc1cccc2c1CC(=O)N2`, the Potency entry in test [1], in test [2], in test [3], in test [4] and in test [5] was “inactive” each time.

For `COc1ccc(Cl)cc1C(=O)NCCc1ccc(S(=O)(=O)NC(=O)NC2CCCCC2)cc1`, the Potency entry in test [1], in test [2], in test [3] and in test [4] was “inactive” each time. In addition, the activity change, negative = inhibition in test [5] worked out at 4.27%.
